In ChEMBL document CHEMBL1157539, “Thousands of chemical starting points for antimalarial lead identification” (Nature, 2010):

Test system: Plasmodium falciparum
Experiment: GSK_TCMDC: Inhibition of Plasmodium falciparum Dd2 in whole red blood cells, using parasite LDH activity as an index of growth. Test compounds present at 2uM
Type: functional

Q: COc1ccc(CCNc2ccnc3cc(Cl)ccc23)cc1OC.Cl was tested. Which Inhibition did it give?
A: The Inhibition was 92%.

Q: How did the Inhibition turn out when CCCCCN1CCCCC(NS(=O)(=O)c2ccc(C(=O)Nc3cccc(C(F)(F)F)c3)cc2)C1.O=C(O)C(F)(F)F (stereo not given) was run?
A: The Inhibition was 2%.

Q: With Cc1nn(CC(C)C)c2sc(C(=O)N3CCN(S(=O)(=O)c4ccc(C#N)cc4)CC3)cc12 as the compound, how does the Inhibition read?
A: Its Inhibition is 99%.

Q: With O=C(N[C@@H](CC1CCCCC1)C(=O)NC1CCCc2ccccc21)c1ccc(O)c(-c2cccc(C(F)(F)F)c2)c1 (stereo not given in full) as the compound, how does the Inhibition read?
A: Its Inhibition is 99%.

Q: For Cc1nnc2c(NC(=O)/C=C/c3ccc(OC(F)(F)F)cc3)cc3cc(Cl)ccc3n12, which Inhibition is on record?
A: Its Inhibition is 99%.

Q: How did the Inhibition turn out when Cc1ccc(F)cc1S(=O)(=O)N1CCCCC(c2ccc(C(F)(F)F)cc2)=N1 was run?
A: The Inhibition was 75%.

Q: Which Inhibition does the source give for Cl.O=C(Nc1cccc(Cl)c1)OC1CCCN2CCCCC12 (stereo not given) here?
A: Its Inhibition is 0%.

Q: Which Inhibition does the source give for CCCCCN1CCCC1CNS(=O)(=O)c1cccc(C(=O)Nc2cccc(C(F)(F)F)c2)c1.O=C(O)C(F)(F)F (stereo not given) here?
A: Its Inhibition is 12%.

Q: With Cc1ccc(NC(=O)Cc2noc(CC3CCCN3C(=O)N[C@@H](C)c3ccccc3)n2)cc1 (stereo not given in full) as the compound, how does the Inhibition read?
A: Its Inhibition is 90%.

Q: How did the Inhibition turn out when CC1SC(=S)NC1C(=O)O (stereo not given) was run?
A: Its Inhibition is 0%.

Q: For CCCCN(CCCC)CCCCCCNc1c2ccccc2nc2ccccc12.Cl, which Inhibition is on record?
A: Its Inhibition is 87%.

Q: For NS(=O)(=O)c1cccc(Nc2nc(N[C@@H]3CCNC3)nc3cc[nH]c(=O)c23)c1.O=C(O)C(F)(F)F, which Inhibition is on record?
A: Its Inhibition is 98%.

Q: Which Inhibition does the source give for COc1ccc2ccccc2c1CNCCCCCCNCc1c(OC)ccc2ccccc12.Cl here?
A: Its Inhibition is 35%.

Q: CC(C)COc1ccc(Cl)cc1Cc1ccc(-c2nc3cc(CCN4CCCC4)ccc3[nH]2)o1.Cl was tested. Which Inhibition did it give?
A: The Inhibition was 94%.

Q: How did the Inhibition turn out when COc1cc2nc(N(C)C)nc(Nc3ccc4c(cnn4Cc4ccccc4)c3)c2cc1OC was run?
A: Its Inhibition is 100%.

Q: Which Inhibition does the source give for Cl.O=C(/C=C/c1ccc(F)cc1)NC1CCC(CCN2CCc3ccccc3CC2)CC1 (stereo not given) here?
A: The Inhibition was 36%.

Q: For Cn1ncc2ccc(Nc3nccc(-c4ccc5c(c4)c(N)nn5C)n3)cc21, which Inhibition is on record?
A: Its Inhibition is 96%.

Q: For Oc1cc(NCc2ccccc2NCc2ccc(Cl)c(Cl)c2)nc2ccccc12, which Inhibition is on record?
A: The Inhibition was 98%.

Q: Which Inhibition does the source give for COc1cc2c(cc1NC(=O)CN1CCN(C(=O)c3ccco3)CC1)oc1ccccc12 here?
A: The Inhibition was 96%.

Q: For O=C(Nc1cccc(CN2CCCN(Cc3ccc(O)cc3)CC2)c1)c1cccc(Cl)c1.O=C(O)C(F)(F)F, which Inhibition is on record?
A: The Inhibition was 41%.

Q: Which Inhibition does the source give for COc1ccc(CCC(C)(C)NCC(O)c2cccc(C(F)(F)F)c2)cc1 (stereo not given) here?
A: Its Inhibition is 98%.

Q: With Oc1ccc2ccccc2c1CNCC1CCCCC1 as the compound, how does the Inhibition read?
A: The Inhibition was 93%.

Q: Which Inhibition does the source give for CC1CN(c2cnn(Cc3ccc(NC(=O)Nc4ccc(-c5ccccc5)cc4)cc3)c(=O)c2Cl)CC(C)N1.O=C(O)C(F)(F)F (stereo not given) here?
A: The Inhibition was 46%.

Q: How did the Inhibition turn out when O=C(Nc1cccc(CN2CCN(C(=O)c3cccc(Cl)c3)CC2)c1)c1ccco1.O=C(O)C(F)(F)F was run?
A: The Inhibition was 94%.

Q: How did the Inhibition turn out when CCSc1ccccc1COc1c(C)nc(N)nc1N.Cl was run?
A: The Inhibition was 4%.

Q: With CC(C)(C)c1ccc(CN2CCC(CNC(=O)c3cc(-c4ccccc4Cl)cs3)C2)cc1.O=C(O)C(F)(F)F (stereo not given) as the compound, how does the Inhibition read?
A: The Inhibition was 56%.

Q: For Cn1c(NC(=O)c2ccc(CNC(=O)c3ccc(O)c(-c4ccc(Cl)c(Cl)c4)c3)cc2)nc2ccccc21, which Inhibition is on record?
A: The Inhibition was 74%.

Q: For COC(=O)[C@@H](NC(=O)[C@@H](Nc1ccc(C#N)c2ccccc12)C(C)(C)C)c1ccc(O)cc1, which Inhibition is on record?
A: Its Inhibition is 74%.

Q: For O=C(Nc1ccccc1Cl)N(Cc1cc(Cl)cc(Cl)c1)CC(O)COc1ccc(Cl)c(F)c1 (stereo not given), which Inhibition is on record?
A: The Inhibition was 17%.

Q: With O=C(O)c1cccnc1Sc1ccc(Cl)cc1 as the compound, how does the Inhibition read?
A: The Inhibition was 4%.

Q: COc1ccccc1-c1csc(C(=O)NCC2CCN(Cc3ccc(C(C)(C)C)cc3)C2)c1.O=C(O)C(F)(F)F (stereo not given) was tested. Which Inhibition did it give?
A: Its Inhibition is 11%.

Q: With COc1ccc2c(c1)Sc1ccccc1C(N1CCN(CCO)CC1)C2.Cl (stereo not given) as the compound, how does the Inhibition read?
A: The Inhibition was 4%.

Q: Which Inhibition does the source give for CCCn1cnc2cc(C(=O)Nc3ccc(-c4cccc(CN(C)C)c4)cc3)ccc2c1=O here?
A: Its Inhibition is 6%.

Q: Cc1cc(Nc2ccccc2)nc(Nc2ccccc2C)n1.Cl was tested. Which Inhibition did it give?
A: Its Inhibition is 27%.

Q: For NCCNS(=O)(=O)c1ccc(-c2ccnc3[nH]c(-c4ccncc4)cc23)cc1.O=C(O)C(F)(F)F, which Inhibition is on record?
A: The Inhibition was 95%.

Q: How did the Inhibition turn out when CCC(=O)N[C@@H]1CN[C@@H](C#Cc2cc3c(Nc4ccc(OCc5cccc(F)c5)c(Cl)c4)ncnc3s2)C1 was run?
A: Its Inhibition is 0%.

Q: How did the Inhibition turn out when FC(F)(F)c1ccc(NC(=S)N2CCC(CCN3CCC(c4c[nH]c5ccccc45)CC3)CC2)cc1 was run?
A: The Inhibition was 37%.

Q: O=C(NCCCCN1CCC(c2ccc3c(c2OCC2CC2)CCCC3)CC1)c1ccc(NC(=O)c2ccc(Cl)cc2)cc1 was tested. Which Inhibition did it give?
A: Its Inhibition is 93%.

Q: With Cc1cc(C(=O)Nc2ccc3c(c2)CCN3C2CCN(Cc3cc(F)cc(F)c3F)C2)no1 (stereo not given) as the compound, how does the Inhibition read?
A: Its Inhibition is 96%.

Q: CN(C)C(CNC(=O)c1cc(-c2ccncc2)c(-c2ccc(NC(=O)Nc3cccc(Cl)c3)cc2)o1)c1ccccc1.O=C(O)C(F)(F)F (stereo not given) was tested. Which Inhibition did it give?
A: The Inhibition was 100%.

Test system: HepG2
Experiment: GSK_TCMDC: Percent inhibition of human HepG2 cell line. Test compounds present at 10uM.
Type: functional

Q: For COc1ccc(CCNc2ccnc3cc(Cl)ccc23)cc1OC.Cl, which Inhibition is on record?
A: The Inhibition was 4%.

Q: CCCCCN1CCCCC(NS(=O)(=O)c2ccc(C(=O)Nc3cccc(C(F)(F)F)c3)cc2)C1.O=C(O)C(F)(F)F (stereo not given) was tested. Which Inhibition did it give?
A: The Inhibition was 14%.

Q: How did the Inhibition turn out when Cc1nn(CC(C)C)c2sc(C(=O)N3CCN(S(=O)(=O)c4ccc(C#N)cc4)CC3)cc12 was run?
A: The Inhibition was 14%.

Q: Which Inhibition does the source give for O=C(N[C@@H](CC1CCCCC1)C(=O)NC1CCCc2ccccc21)c1ccc(O)c(-c2cccc(C(F)(F)F)c2)c1 (stereo not given in full) here?
A: The Inhibition was 0%.

Q: Which Inhibition does the source give for Cc1nnc2c(NC(=O)/C=C/c3ccc(OC(F)(F)F)cc3)cc3cc(Cl)ccc3n12 here?
A: The Inhibition was 19%.

Q: For Cc1ccc(F)cc1S(=O)(=O)N1CCCCC(c2ccc(C(F)(F)F)cc2)=N1, which Inhibition is on record?
A: Its Inhibition is 8%.

Q: For Cl.O=C(Nc1cccc(Cl)c1)OC1CCCN2CCCCC12 (stereo not given), which Inhibition is on record?
A: The Inhibition was 6%.

Q: With CCCCCN1CCCC1CNS(=O)(=O)c1cccc(C(=O)Nc2cccc(C(F)(F)F)c2)c1.O=C(O)C(F)(F)F (stereo not given) as the compound, how does the Inhibition read?
A: Its Inhibition is 15%.

Q: How did the Inhibition turn out when Cc1ccc(NC(=O)Cc2noc(CC3CCCN3C(=O)N[C@@H](C)c3ccccc3)n2)cc1 (stereo not given in full) was run?
A: Its Inhibition is 1%.

Q: For CC1SC(=S)NC1C(=O)O (stereo not given), which Inhibition is on record?
A: The Inhibition was 3%.

Q: Which Inhibition does the source give for CCCCN(CCCC)CCCCCCNc1c2ccccc2nc2ccccc12.Cl here?
A: Its Inhibition is 49%.

Q: NS(=O)(=O)c1cccc(Nc2nc(N[C@@H]3CCNC3)nc3cc[nH]c(=O)c23)c1.O=C(O)C(F)(F)F was tested. Which Inhibition did it give?
A: The Inhibition was 7%.

Q: With COc1ccc2ccccc2c1CNCCCCCCNCc1c(OC)ccc2ccccc12.Cl as the compound, how does the Inhibition read?
A: The Inhibition was 99%.

Q: Which Inhibition does the source give for CC(C)COc1ccc(Cl)cc1Cc1ccc(-c2nc3cc(CCN4CCCC4)ccc3[nH]2)o1.Cl here?
A: Its Inhibition is 34%.

Q: With COc1cc2nc(N(C)C)nc(Nc3ccc4c(cnn4Cc4ccccc4)c3)c2cc1OC as the compound, how does the Inhibition read?
A: The Inhibition was 90%.

Q: Which Inhibition does the source give for Cl.O=C(/C=C/c1ccc(F)cc1)NC1CCC(CCN2CCc3ccccc3CC2)CC1 (stereo not given) here?
A: Its Inhibition is 27%.

Q: Cn1ncc2ccc(Nc3nccc(-c4ccc5c(c4)c(N)nn5C)n3)cc21 was tested. Which Inhibition did it give?
A: The Inhibition was 48%.

Q: How did the Inhibition turn out when Oc1cc(NCc2ccccc2NCc2ccc(Cl)c(Cl)c2)nc2ccccc12 was run?
A: Its Inhibition is 10%.

Q: With COc1cc2c(cc1NC(=O)CN1CCN(C(=O)c3ccco3)CC1)oc1ccccc12 as the compound, how does the Inhibition read?
A: Its Inhibition is 13%.

Q: How did the Inhibition turn out when O=C(Nc1cccc(CN2CCCN(Cc3ccc(O)cc3)CC2)c1)c1cccc(Cl)c1.O=C(O)C(F)(F)F was run?
A: Its Inhibition is 10%.

Q: Which Inhibition does the source give for COc1ccc(CCC(C)(C)NCC(O)c2cccc(C(F)(F)F)c2)cc1 (stereo not given) here?
A: Its Inhibition is 26%.

Q: Which Inhibition does the source give for Oc1ccc2ccccc2c1CNCC1CCCCC1 here?
A: The Inhibition was 0%.

Q: For CC1CN(c2cnn(Cc3ccc(NC(=O)Nc4ccc(-c5ccccc5)cc4)cc3)c(=O)c2Cl)CC(C)N1.O=C(O)C(F)(F)F (stereo not given), which Inhibition is on record?
A: The Inhibition was 82%.

Q: O=C(Nc1cccc(CN2CCN(C(=O)c3cccc(Cl)c3)CC2)c1)c1ccco1.O=C(O)C(F)(F)F was tested. Which Inhibition did it give?
A: Its Inhibition is 7%.

Q: For CCSc1ccccc1COc1c(C)nc(N)nc1N.Cl, which Inhibition is on record?
A: The Inhibition was 54%.

Q: How did the Inhibition turn out when CC(C)(C)c1ccc(CN2CCC(CNC(=O)c3cc(-c4ccccc4Cl)cs3)C2)cc1.O=C(O)C(F)(F)F (stereo not given) was run?
A: The Inhibition was 33%.

Q: Cn1c(NC(=O)c2ccc(CNC(=O)c3ccc(O)c(-c4ccc(Cl)c(Cl)c4)c3)cc2)nc2ccccc21 was tested. Which Inhibition did it give?
A: Its Inhibition is 20%.

Q: How did the Inhibition turn out when COC(=O)[C@@H](NC(=O)[C@@H](Nc1ccc(C#N)c2ccccc12)C(C)(C)C)c1ccc(O)cc1 was run?
A: Its Inhibition is 0%.

Q: With O=C(Nc1ccccc1Cl)N(Cc1cc(Cl)cc(Cl)c1)CC(O)COc1ccc(Cl)c(F)c1 (stereo not given) as the compound, how does the Inhibition read?
A: The Inhibition was 0%.

Q: With O=C(O)c1cccnc1Sc1ccc(Cl)cc1 as the compound, how does the Inhibition read?
A: The Inhibition was 5%.

Q: With COc1ccccc1-c1csc(C(=O)NCC2CCN(Cc3ccc(C(C)(C)C)cc3)C2)c1.O=C(O)C(F)(F)F (stereo not given) as the compound, how does the Inhibition read?
A: The Inhibition was 29%.

Q: How did the Inhibition turn out when COc1ccc2c(c1)Sc1ccccc1C(N1CCN(CCO)CC1)C2.Cl (stereo not given) was run?
A: The Inhibition was 11%.

Q: With CCCn1cnc2cc(C(=O)Nc3ccc(-c4cccc(CN(C)C)c4)cc3)ccc2c1=O as the compound, how does the Inhibition read?
A: The Inhibition was 26%.

Q: With Cc1cc(Nc2ccccc2)nc(Nc2ccccc2C)n1.Cl as the compound, how does the Inhibition read?
A: Its Inhibition is 8%.

Q: NCCNS(=O)(=O)c1ccc(-c2ccnc3[nH]c(-c4ccncc4)cc23)cc1.O=C(O)C(F)(F)F was tested. Which Inhibition did it give?
A: Its Inhibition is 0%.

Q: Which Inhibition does the source give for CCC(=O)N[C@@H]1CN[C@@H](C#Cc2cc3c(Nc4ccc(OCc5cccc(F)c5)c(Cl)c4)ncnc3s2)C1 here?
A: The Inhibition was 46%.

Q: FC(F)(F)c1ccc(NC(=S)N2CCC(CCN3CCC(c4c[nH]c5ccccc45)CC3)CC2)cc1 was tested. Which Inhibition did it give?
A: Its Inhibition is 44%.

Q: Which Inhibition does the source give for O=C(NCCCCN1CCC(c2ccc3c(c2OCC2CC2)CCCC3)CC1)c1ccc(NC(=O)c2ccc(Cl)cc2)cc1 here?
A: Its Inhibition is 23%.

Q: Cc1cc(C(=O)Nc2ccc3c(c2)CCN3C2CCN(Cc3cc(F)cc(F)c3F)C2)no1 (stereo not given) was tested. Which Inhibition did it give?
A: The Inhibition was 0%.

Q: Which Inhibition does the source give for CN(C)C(CNC(=O)c1cc(-c2ccncc2)c(-c2ccc(NC(=O)Nc3cccc(Cl)c3)cc2)o1)c1ccccc1.O=C(O)C(F)(F)F (stereo not given) here?
A: The Inhibition was 12%.
